Screening results from PubChem BioAssay.
The list is not random: actives were taken first. Their share in the collection is about 9.2%.
ELG1 DNA repair = inhibitors of ELG1-dependent DNA repair in HEK293T cells; HEK293T ELG1-luciferase reporter, luminescence, 16 h; DNA damage induced by 5-fluorouridine; Potency, µM (titrated, usually from 46.1 µM), inactives show at the highest dose activity change, negative = inhibition, actives largely listed as inhibitors; 330,000 tested, 2.3% active; note: % is set by controls: 0 for no effect and ±100 for the full control effect; nearly all actives have a fitted effect of over 55% in size
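Quantitative HTS, concentration-response format. 2,000 cells/well co-treated with 5-fluorouridine and compound, 16 hr in 5% CO2 at 37 °C; ONE-Glo luminescence read after 30 min.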
SMN2 splice enh = enhancers of SMN2 splice variant expression; HEK293 SMN2-luciferase splicing reporter, luminescence, 30-36 h; Potency, µM (top dose mostly 46.1 µM), without a hit: at the top dose activity change, positive = activation, usual class: activators; 210,000 tested, 2.8% active; note: % of control where 0% means no effect; nearly all actives have a fitted effect of over 55% in size
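qHTS luciferase splicing reporter: luminescence rises when SMN2 exon 7 is included in transfected HEK293 cells. Compound exposure lasted 30-36 h at 37C, with 4.5 mM final sodium butyrate as control, followed by a ONE-Glo read.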
ELG1 genotox = genotoxicity induction in ELG1-luciferase HEK293T cells. 330,000 tested, 1.3% active. Potency, µM (titrated, usually from 46 µM), for the others: at the highest dose activity change, positive = activation, most hits filed as activators. HEK293T ELG1-luciferase reporter, luminescence, 16 h; note: % of control where 0% means no effect; nearly all actives have a fitted effect of over 60% in size
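Quantitative HTS format in 1536-well plates. HEK293T ELG1-luciferase reporter cells receive test compound and are incubated 16 hr at 37 °C, 5% CO2; ONE-Glo added, 30 min room temperature, then luminescence read.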
NPC1 prom act = NPC1 promoter activation; Huh7 NPC1 promoter luciferase reporter, 24 h; 320,000 tested, 2.4% active; AID 485313; Potency, µM (highest dose often 9.22 µM), inactives show top-dose activation, most hits filed as activators; note: % of control where 0% means no effect; nearly all actives have a fitted effect of over 60% in size
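Quantitative HTS used a cell-based reporter: Huh7 cells stably bearing the NPC1 promoter upstream of luciferase were treated with compounds for 24 h, and promoter activation was read as luminescence.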
Rab9 promoter act = activates the Rab9 promoter. Huh7 Rab9 promoter-luciferase reporter, luminescence, 24 h. Potency, µM (series often up to 9.22 µM), without a hit: at the top dose activation, negative = inhibition, actives largely listed as activators. 320,000 tested, 2.8% active; note: % of control where 0% means no effect; nearly all actives have a fitted effect of over 60% in size
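Luminescence from Amplite-detected luciferase (10 minutes, ambient) reports Rab9 promoter activation. Before that, stable Rab9-luciferase Huh7 cells (1500/well, reduced-serum OP-MEM I plus 10% FBS) were exposed to compound for 24 hours at 37C.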
FLuc modulator = inhibits or activates purified firefly luciferase, miR-21 counter-screen; 360,000 tested, 6.9% active; purified FLuc, Km substrates, luminescence inhibition; Potency, µM (doses to about 57.5 µM), for the others: at the highest dose activity change, negative = inhibition, most hits filed as inhibitors;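 note: plate controls were vehicle for no effect and reference inhibitor for full effect; nearly all actives have a fitted effect of over 55% in size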
Target sequence (P08659 whole entry, looked up): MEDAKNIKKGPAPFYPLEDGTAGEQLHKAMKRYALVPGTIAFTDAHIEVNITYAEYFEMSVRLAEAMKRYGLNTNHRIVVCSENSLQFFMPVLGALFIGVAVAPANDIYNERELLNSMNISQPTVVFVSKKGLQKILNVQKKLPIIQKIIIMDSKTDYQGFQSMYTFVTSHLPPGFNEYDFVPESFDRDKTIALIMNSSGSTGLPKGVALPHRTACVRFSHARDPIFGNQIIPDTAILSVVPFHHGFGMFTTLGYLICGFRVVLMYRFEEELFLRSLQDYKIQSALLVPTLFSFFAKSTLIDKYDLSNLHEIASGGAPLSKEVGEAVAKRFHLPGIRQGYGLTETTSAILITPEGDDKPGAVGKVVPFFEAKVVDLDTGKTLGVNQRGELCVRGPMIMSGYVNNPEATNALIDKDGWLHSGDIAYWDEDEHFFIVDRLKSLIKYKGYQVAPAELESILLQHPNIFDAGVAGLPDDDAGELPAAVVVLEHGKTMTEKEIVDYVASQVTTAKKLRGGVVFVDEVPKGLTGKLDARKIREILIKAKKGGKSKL
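Purified P. pyralis luciferase (10nM final) with 10uM D-luciferin and 10uM ATP (Km levels) in 50mM Tris acetate pH 7.5, 10mM Mg acetate, 0.01% Tween-20, 0.05% BSA; qHTS 6-point titration, ~60 µM downward; luminescence read.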
* = called active by the depositor; ? = inconclusive; . = no result given; [ ] = another dose, or the depositor's remark. Calls come from the whole dose curve; as a rule, active = well fitted curve in the direction sought with a large enough effect; inconclusive = small, poorly fitted or top-dose-only effect, or another doubt; inactive = no such curve, though single readings can be large; an effect the other way counts as inactive or inconclusive. Potency is the fitted concentration of half-maximal effect.

SMILES	ELG1 DNA repair	SMN2 splice enh	ELG1 genotox	NPC1 prom act	Rab9 promoter act	FLuc modulator
COc1ccc(/C=N/Nc2nncc3ccccc23)c(OC)c1	?	12.6µM*	?	?	?	9.53µM*
Nc1ccn([C@@H]2O[C@H](COC(=O)C34CC5CC(CC(C5)C3)C4)[C@@H](O)[C@@H]2O)c(=O)n1	.	-10.7%[9.22 µM]	.	.	.	.
CCCCC(=O)Nc1nc(C)c(-c2csc(Nc3ccccc3OC)n2)s1	16.4µM*	-11.4%	-3.9%	-4.4%	-6.1%	?
Cc1nc2scc(C)n2c(=O)c1S(=O)(=O)N1CCN(c2ccccc2F)CC1	0.8%	.	-2.7%	-3.3%	-3.6%	1.7%
O=C(O)CCC(=O)Nc1ccccc1C(=O)Nc1ccccc1	?	0.8%	2.8%	2.0%	-1.9%	0.3%
O=C(Nc1nc2ccccc2[nH]1)c1cccc(Br)c1	?	.	2.06µM*	?	3.55µM*	2.39µM*
O=C(N/N=C/c1ccc(O)cc1)c1cc(-c2ccccc2)nc2ccccc12	-2.7%	.	-0.5%	0.4%	6.1%	5.36µM*
CCOc1ccc(NC(=O)Cn2nc(C(N)=O)c3ccccc3c2=O)cc1S(=O)(=O)N1CCCC1	6.5%	.	-0.6%	1.1%	0.6%	-4.0%
CC1CCCC(NC(=O)Cn2c(Cl)nc3c2c(=O)n(C)c(=O)n3C)C1C (stereo unspecified)	?	.	-7.0%	.	.	.
O=[N+]([O-])c1ccc(O)c(Nc2ncnc3ccccc23)c1	8.8%	.	1.5%	?	13.8%	0.536µM*
COc1cccc(-n2ccnc2SCC(=O)Nc2cccc3ccccc23)c1	.	.	.	.	.	-11.5%
CCN(CC)S(=O)(=O)c1ccc(C(=O)NCC(=O)NCCCc2ccccc2)cc1	1.5%	.	-5.3%	-0.8%	7.9%	2.8%
CNC[C@@H]1Oc2ccc(NC(=O)Nc3c(C)noc3C)cc2CC(=O)N([C@H](C)CO)C[C@H]1C	?	.	1.9%	.	.	.
C/C(CC(=O)Nc1ccc(N(C)C)cc1)=N\NC(=O)c1ccc(Cl)cc1Cl	18.1%	.	7.6%	-0.9%	6.7%	-17.6%
COC(=O)Cc1c(C)nc2nc(-c3ccc(Cl)cc3)[nH]n2c1=O	?	3.6%	?	16.6%	26.0%	10.7µM*
CCS(=O)(=O)N1CCC(C(=O)Oc2ccccc2Cl)CC1	-8.3%	.	-7.3%	0.0%	-2.0%	2.7%
CCN(CC)S(=O)(=O)c1ccc(C(=O)Nc2cc(C)cc(C)c2)cc1	-7.3%	-8.8%	-0.9%	-1.8%	0.0%	-11.9%
CCCn1c(N)c(C(=O)CSc2nc3ccccc3s2)c(=O)[nH]c1=O	?	12.6µM*	-12.3%	8.7%	15.7%	-3.2%
Cc1cc(N2CCCCC2)nc2ccc(NC(=O)c3cccc(Cl)c3)cc12	.	.	.	.	.	-0.7%
CCn1c(=N)n(CC(=O)c2ccc(Cl)c(Cl)c2)c2ccccc21	?	.	15.1%	4.47µM*	3.98µM*	?
Cc1ccn2cc(CSc3ccccc3N)nc2c1	?	?	?	2.24µM*	0.631µM*	10.7µM*
Cn1c(=O)c(=O)n(C)c2cc(S(=O)(=O)N3CCCC3C(=O)Nc3cccc(F)c3)ccc21 (stereo unspecified)	.	8.8%	.	.	.	0.0%
Cc1ccc(S(=O)(=O)NCCc2cn3c(C)csc3n2)cc1	.	.	.	.	.	-2.6%
CCCCNc1c2c3c(cccc3n(C)c1=O)C(=O)c1ccccc1-2	16.4µM*	-50.5%	-6.5%	-7.8%	-7.1%	3.3%
CC1CCCCN1C(=O)C1CCN(c2nc(-c3ccccc3)nc3c2CCC3)CC1 (stereo unspecified)	?	.	-2.0%[9.26 µM]	-2.0%	-0.5%	5.6%
SMILES	ELG1 DNA repair	SMN2 splice enh	ELG1 genotox	NPC1 prom act	Rab9 promoter act	FLuc modulator
Cc1cc(Br)cc(C)c1OCC(=O)NNC(=O)c1cccs1	-5.1%	.	0.0%	-2.6%	-2.4%	4.7%
c1ccc2c(c1)nc(-c1ccncc1)n2CCNc1nc(CN2CCCCC2)cs1	24.9%	.	1.7%	-5.4%	-0.8%	-0.7%
O=C(N/N=C/c1cccnc1)c1cc(-c2cccs2)nc2ccccc12	?	0.2%	-6.4%	-6.1%	-5.3%	23.9µM*
COc1ccc(Nc2nc3ccccc3nc2NS(=O)(=O)c2ccc(C)cc2)c(OC)c1	.	-2.9%	.	.	.	?
CN(C)/C=C1/N=C(c2ccccc2)OC1=O	?	-28.2%	12.4%	2.1%	0.0%	-2.7%
O=C(COc1ccc2ccc(=O)oc2c1)Nc1cccnc1	?	.	0.6%[9.26 µM]	2.2%	-5.3%	-9.6%
CCCn1c(C(C)Nc2nc(-c3cc(Cl)c(N)c(Cl)c3)cs2)nc2cc(Cl)c(N3CCCCC3)cc21 (stereo unspecified)	5.5%	.	-1.7%	-2.6%	0.0%	-1.6%
NC[C@@H]1O[C@H](O[C@@H]2[C@H](O[C@@H]3O[C@H](CO)[C@@H](O)[C@@H]3O)[C@@H](O)[C@@H](N)C[C@H]2N)[C@@H](N)[C@H](O)[C@@H]1O	.	-11.8%[20.6 µM]	.	.	.	.
COc1cc2cc(CN(Cc3cccnc3)C(=O)Nc3ccccc3)c(=O)[nH]c2cc1OC	7.3µM*	8.2%	-1.9%	-8.8%	-9.7%	-14.8%
Cc1ccc(C(=O)c2ccccc2C(=O)OCC(=O)N2CC(C)CC(C)C2)cc1 (stereo unspecified)	18.3µM*	.	-1.0%	-0.5%	-6.2%	1.6%
O=c1cc(-c2cccc(O)c2)oc2ccc(O)cc12	.	14.1µM*	.	.	.	.
Nc1cc(-c2cccc(Br)c2)nn1Cc1ccccc1	?	-40.3%	10.8%	6.8%	4.5%	?
CSc1nc2cc(C)nn2c(-c2ccccc2)c1C#N	2.1%	.	0.2%	1.6%	-1.5%	-1.3%
Cc1oc(C(C)(C)C)cc1C(=O)Nc1ccc2c(c1)OCCO2	.	29.8%	.	.	.	12µM*
COc1ccc(-c2nc3ccccn3c2/N=C/c2ccc(OC)c(OC)c2)cc1O	?	5.7%	7.6%	-5.2%	6.5%	13.5µM*
